Measured values from the supplement of paper PMC9262897, “Low-cost anti-mycobacterial drug discovery using engineered E. coli” (Nature Communications, 2022).
Where a name gives a salt, the structure may show the parent alone. ± gives the standard deviation of the averaged measurements.

Experiments:
Assay in all cases: growth (OD600 after 10 h); higher = more growth (less inhibition)
[1] = test system: E. coli TESEC Alr+ wild-type control; conditions: compound 0.1 mM; raw OD600 reference: median of DMSO wells 0.241, cell-free background 0.041
Protocol: (§1)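 TESEC Mtb Alr E. coli, or the Alr+ wild-type control, in 384-well plates with Prestwick library compounds at 0.1 mM and 1% DMSO, across arabinose induction levels of 1E3 to 1E7 nM. Growth is read as OD600 after 10 h at 37 °C in triplicate biological replicates.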

E. coli TESEC Mtb Alr [2] = conditions: compound 0.1 mM
Protocol: as §1

E. coli TESEC Mtb Asd = conditions: compound 0.1 mM
Protocol: (§2)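 TESEC E. coli strains in which the native enzyme is deleted and replaced by arabinose-inducible Mtb Asd, DapB, CysH or TrpD, each grown in its selective medium. Strains were screened against the Prestwick library at 0.1 mM and 1% DMSO in 384-well format at low and high arabinose induction. Growth is read as OD600 after 10 h in triplicate.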

E. coli TESEC Mtb DapB = conditions: compound 0.1 mM
Protocol: as §2

[3] = test system: E. coli TESEC Alr+ wild-type control; conditions: compound 0.1 mM; raw OD600 reference: median of DMSO wells 0.49, cell-free background 0.052
Protocol: (§3)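 TESEC Mtb Alr E. coli (ΔaraC ΔtolC ΔentC Δalr ΔdadX, arabinose-inducible Mtb Alr) or the Alr+ wild-type control strain, grown in defined M9-fructose medium without D-alanine in 96-well plates with Prestwick library compounds at 0.1 mM and 1% DMSO. Low Alr induction is 0.1 µM arabinose and high induction is 10 mM arabinose.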

E. coli TESEC Mtb Alr [4] = conditions: compound 0.1 mM; remark: listed apart in the source
Protocol: as §3

[5] = arabinose 1000 nM, raw OD600 reference: median of DMSO wells 0.294, cell-free background 0.041
[6] = arabinose 10000 nM, raw OD600 reference: median of DMSO wells 0.264, cell-free background 0.041
[7] = arabinose 100000 nM, raw OD600 reference: median of DMSO wells 0.201, cell-free background 0.041
[8] = arabinose 1000000 nM, raw OD600 reference: median of DMSO wells 0.193, cell-free background 0.041
[9] = arabinose 10000000 nM, raw OD600 reference: median of DMSO wells 0.146, cell-free background 0.041
[10] = arabinose induction (level): High, raw OD600 reference: median of DMSO wells 0.331, cell-free background 0.041
[11] = arabinose induction (level): Low, raw OD600 reference: median of DMSO wells 0.417, cell-free background 0.041
[12] = arabinose induction (level): High, raw OD600 reference: median of DMSO wells […], cell-free background 0.041
[13] = arabinose induction (level): Low, raw OD600 reference: median of DMSO wells 0.227, cell-free background 0.041
[14] = arabinose 100 nM, raw OD600 reference: median of DMSO wells 0.413, cell-free background 0.052
[15] = arabinose 10000000 nM, raw OD600 reference: median of DMSO wells […], cell-free background 0.052

Structure (SMILES) | growth [1] | growth (E. coli TESEC Mtb Alr [2]; [5]) | growth (E. coli TESEC Mtb Alr [2]; [6]) | growth (E. coli TESEC Mtb Alr [2]; [7]) | growth (E. coli TESEC Mtb Alr [2]; [8]) | growth (E. coli TESEC Mtb Alr [2]; [9]) | growth (E. coli TESEC Mtb Asd; [10]) | growth (E. coli TESEC Mtb Asd; [11]) | growth (E. coli TESEC Mtb DapB; [12]) | growth (E. coli TESEC Mtb DapB; [13]) | growth [3] | growth (E. coli TESEC Mtb Alr [4]; [14]) | growth (E. coli TESEC Mtb Alr [4]; [15])
CCCCNc1cc(C(=O)O)cc(S(N)(=O)=O)c1Oc1ccccc1 [Bumetanide] | 0.234 ± 0.0058 | 0.261 ± 0.021 | 0.251 ± 0.0081 | 0.167 ± 0.018 | 0.159 ± 0.0062 | 0.138 ± 0.0095 | 0.226 ± 0.01 | 0.449 ± 0.062 | 0.209 ± 0.027 | 0.215 ± 0.038 | 0.492 ± 0.048 | 0.426 ± 0.0046 | 0.333 ± 0.02
COC(=O)[C@H]1[C@H]2C[C@@H]3c4[nH]c5cc(OC)ccc5c4CCN3C[C@H]2C[C@@H](OC(=O)c2cc(OC)c(OC)c(OC)c2)[C@@H]1OC [Reserpine] | 0.201 ± 0.0092 | 0.234 ± 0.027 | 0.223 ± 0.02 | 0.214 ± 0.012 | 0.193 ± 0.012 | 0.214 ± 0.0036 | 0.333 ± 0.032 | 0.191 ± 0.0062 | 0.245 ± 0.0092 | 0.3 ± 0.038 | 0.467 ± 0.014 | 0.408 ± 0.013 | 0.112 ± 0.076
CCN(CCCc1ccccc1)CCCc1ccccc1 [Alverine citrate salt] | 0.205 ± 0.011 | 0.221 ± 0.013 | 0.286 ± 0.0067 | 0.177 ± 0.0094 | 0.1472 ± 0.00053 | 0.156 ± 0.011 | 0.211 ± 0.032 | 0.4 ± 0.074 | 0.153 ± 0.0058 | 0.205 ± 0.054 | 0.48 ± 0.026 | 0.418 ± 0.0047 | 0.328 ± 0.0065
CCn1cc(C(=O)O)c(=O)c2cc(F)c(N3CCNCC3)nc21 [Enoxacin] | 0.0456 ± 0.0012 | 0.0427 ± 0.0002 | 0.03917 ± 0.00031 | 0.0439 ± 0.0015 | 0.0411 ± 0.0025 | 0.0452 ± 0.0001 | 0.0919 ± 0.024 | 0.0687 ± 0.0059 | 0.06527 ± 0.00061 | 0.061 ± 0.0086 | 0.05513 ± 0.00042 | 0.0588 ± 0.0019 | 0.05293 ± 0.00025
Nc1ncnc2c1ncn2[C@@H]1O[C@H](CO)[C@@H](O)[C@@H]1O [Vidarabine] | 0.206 ± 0.012 | 0.273 ± 0.022 | 0.243 ± 0.011 | 0.145 ± 0.0058 | 0.148 ± 0.0035 | 0.138 ± 0.004 | 0.36 ± 0.077 | 0.383 ± 0.0057 | 0.171 ± 0.03 | 0.21 ± 0.048 | 0.535 ± 0.069 | 0.429 ± 0.012 | 0.306 ± 0.0082
CC(=O)OCC(=O)[C@@]12OC(C)(C)O[C@@H]1C[C@H]1[C@@H]3C[C@H](F)C4=CC(=O)C=C[C@]4(C)[C@@]3(F)[C@@H](O)C[C@@]12C [Fluocinonide] | 0.229 ± 0.0095 | 0.279 ± 0.012 | 0.275 ± 0.01 | 0.195 ± 0.015 | 0.213 ± 0.041 | 0.163 ± 0.037 | 0.434 ± 0.046 | 0.505 ± 0.0079 | 0.222 ± 0.013 | 0.234 ± 0.033 | 0.499 ± 0.058 | 0.432 ± 0.041 | 0.344 ± 0.033
C[C@@H]1C[C@H]2[C@@H]3C[C@H](F)C4=CC(=O)C=C[C@]4(C)[C@@]3(F)[C@@H](O)C[C@]2(C)[C@@]1(O)C(=O)COC(=O)C(C)(C)C [Flumethasone pivalate] | 0.207 ± 0.028 | 0.271 ± 0.028 | 0.267 ± 0.017 | 0.209 ± 0.016 | 0.182 ± 0.022 | 0.145 ± 0.012 | 0.256 ± 0.022 | 0.319 ± 0.066 | 0.2 ± 0.0088 | 0.239 ± 0.023 | 0.521 ± 0.057 | 0.43 ± 0.025 | 0.373 ± 0.025
COC(=O)Nc1nc2ccc(SC(C)C)cc2[nH]1 [Methiazole] | 0.244 ± 0.0029 | 0.278 ± 0.0056 | 0.271 ± 0.0072 | 0.195 ± 0.013 | 0.219 ± 0.0056 | 0.151 ± 0.0024 | 0.365 ± 0.093 | 0.33 ± 0.048 | 0.204 ± 0.019 | 0.235 ± 0.035 | 0.523 ± 0.037 | 0.427 ± 0.0091 | 0.37 ± 0.025
CC(=O)Oc1cccc2c1C(=O)c1c(OC(C)=O)cc(C(=O)O)cc1C2=O [Diacerein] | 0.122 ± 0.0032 | 0.136 ± 0.011 | 0.161 ± 0.0033 | 0.0638 ± 0.0022 | 0.0904 ± 0.0041 | 0.0642 ± 0.005 | 0.224 ± 0.019 | 0.348 ± 0.045 | 0.208 ± 0.019 | 0.23 ± 0.015 | 0.087 ± 0.0013 | 0.0492 ± 0.00056 | 0.0619 ± 0.0035
CN1[C@@H]2CC[C@H]1C[C@@H](OC(=O)c1c[nH]c3ccccc13)C2 [Tropisetron HCl] | 0.224 ± 0.0054 | 0.294 ± 0.0064 | 0.273 ± 0.0034 | 0.216 ± 0.036 | 0.177 ± 0.0038 | 0.158 ± 0.0026 | 0.305 ± 0.044 | 0.319 ± 0.034 | 0.219 ± 0.02 | 0.264 ± 0.05 | 0.53 ± 0.08 | 0.402 ± 0.012 | 0.359 ± 0.0044
CC1=C(C(=O)O)N2C(=O)[C@@H](NC(=O)[C@H](N)c3ccc(O)cc3)[C@H]2SC1 [Cefadroxil] | 0.255 ± 0.012 | 0.2848 ± 0.0015 | 0.274 ± 0.011 | 0.217 ± 0.011 | 0.199 ± 0.002 | 0.137 ± 0.0042 | 0.294 ± 0.035 | 0.444 ± 0.13 | 0.192 ± 0.0046 | 0.222 ± 0.011 | 0.606 ± 0.045 | 0.427 ± 0.012 | 0.326 ± 0.011
CN1CCN(C2=Nc3cc(Cl)ccc3Nc3ccccc32)CC1 [Clozapine] | 0.156 ± 0.008 | 0.206 ± 0.0044 | 0.242 ± 0.0072 | 0.178 ± 0.011 | 0.1 ± 0.0026 | 0.154 ± 0.0034 | 0.143 ± 0.018 | 0.293 ± 0.0055 | 0.17 ± 0.0049 | 0.205 ± 0.0082 | 0.502 ± 0.044 | 0.41 ± 0.0084 | 0.32 ± 0.011
